Among the data in the supplement of paper PMC10849652 are log2 fold change values, retold here.

Experiment in all cases: log2 fold change, soluble protein after heating vs DMSO (PISA); higher = thermal stabilisation; K562 cells, 10 uM, 30 min; active = over 0.2 and 3.5 SD of the protein, either way, in both replicates (recomputed)
Compound in test [1]: NC(=O)Nc1cc(-c2cccc(F)c2)sc1C(=O)N[C@H]1CCCNC1
In short, it runs like this:
(§1)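 K562 cells (2×10^6 cells/mL) were treated with 10 μM compound for 30 min, and aliquots were heated for 3 min over 48°C-58°C. Pooled aliquots were extracted in PBS with 0.5% NP-40 at 4°C, and the supernatant after 21,000xg for 90 min was measured by TMTpro 16plex LC-MS/MS with channel sums equalised. Reported thermal stability, relative to control samples and from duplicates, is a log2 fold change.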

Compound in test [2]: NC(=O)c1cnc(N[C@@H]2CCCC[C@@H]2N)nc1Nc1cccc(-n2nccn2)c1
An outline of the steps: as §1

Compound in test [3]: NC1(c2ccc(-c3nc4ccn5c(=O)[nH]nc5c4cc3-c3ccccc3)cc2)CCC1
In short, it runs like this:
as §1

Compound in test [4]: NCC(=O)Nc1ccc(-n2nc(C(F)(F)F)cc2-c2ccc3c(ccc4ccccc43)c2)cc1
An outline of the steps: as §1

Compound in test [5]: Nc1ccccc1NC(=O)c1ccc(CNC(=O)OCc2cccnc2)cc1 [entinostat]
An outline of the steps:
as §1

Compound in test [6]: O=C(CCCCCCC(=O)Nc1ccccc1)NO [vorinostat]
An outline of the steps: as §1

Compound in test [7]: O=C(CCCCCCNC(=O)c1cnc(N(c2ccccc2)c2ccccc2Cl)nc1)NO [citarinostat]
An outline of the steps: as §1

Compound in test [8]: O=C(O)c1ccc2c(c1)nc(Nc1cccc(Cl)c1)c1ccncc12 [silmitasertib]
An outline of the steps: as §1

Compound in test [9]: O=C1NC(=O)C(c2cnc3ccccn23)=C1c1cn2c3c(cc(F)cc13)CN(C(=O)N1CCCCC1)CC2
An outline of the steps: as §1

Compound in test [10]: c1cc(OCCN2CCCCC2)cc(-c2n[nH]c3ccc(-c4nnc[nH]4)cc23)c1
In short, it runs like this:
as §1

The full data set covers some 7,900 targets. This sample favours those with a hit. About 0.6% of all pairs of compound and target were hits. A number with no mark means an inactive call.

Chain of UniProt Q99661 (Q99661 whole entry, looked up): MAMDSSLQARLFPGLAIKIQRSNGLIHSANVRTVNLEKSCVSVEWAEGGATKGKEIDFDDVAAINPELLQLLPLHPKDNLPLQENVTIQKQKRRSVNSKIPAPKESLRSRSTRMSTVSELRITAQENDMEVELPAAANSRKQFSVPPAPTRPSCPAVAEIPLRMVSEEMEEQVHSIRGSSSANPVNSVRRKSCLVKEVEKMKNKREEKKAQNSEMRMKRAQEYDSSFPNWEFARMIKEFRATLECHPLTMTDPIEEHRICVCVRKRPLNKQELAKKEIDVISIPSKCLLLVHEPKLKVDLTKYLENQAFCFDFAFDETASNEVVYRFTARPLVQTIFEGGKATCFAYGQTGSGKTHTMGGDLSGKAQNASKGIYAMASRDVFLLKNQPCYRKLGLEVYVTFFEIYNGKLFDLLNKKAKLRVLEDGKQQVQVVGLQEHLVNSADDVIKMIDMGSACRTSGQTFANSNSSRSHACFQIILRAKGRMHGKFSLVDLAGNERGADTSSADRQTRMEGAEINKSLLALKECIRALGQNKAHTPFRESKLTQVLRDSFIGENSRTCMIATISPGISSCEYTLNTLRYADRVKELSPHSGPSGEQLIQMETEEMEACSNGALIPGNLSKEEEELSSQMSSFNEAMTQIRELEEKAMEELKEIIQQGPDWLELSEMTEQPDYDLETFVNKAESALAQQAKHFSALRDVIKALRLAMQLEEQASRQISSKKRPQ
Chain of UniProt O95372 (O95372 whole entry, looked up): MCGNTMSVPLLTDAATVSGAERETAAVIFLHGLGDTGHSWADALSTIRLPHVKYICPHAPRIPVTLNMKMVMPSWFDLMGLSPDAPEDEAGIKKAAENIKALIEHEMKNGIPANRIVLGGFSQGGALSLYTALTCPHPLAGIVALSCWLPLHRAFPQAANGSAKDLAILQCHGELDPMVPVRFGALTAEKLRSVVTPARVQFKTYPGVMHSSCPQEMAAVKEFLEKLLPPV
Chain of UniProt Q13418 (Q13418 whole entry, looked up): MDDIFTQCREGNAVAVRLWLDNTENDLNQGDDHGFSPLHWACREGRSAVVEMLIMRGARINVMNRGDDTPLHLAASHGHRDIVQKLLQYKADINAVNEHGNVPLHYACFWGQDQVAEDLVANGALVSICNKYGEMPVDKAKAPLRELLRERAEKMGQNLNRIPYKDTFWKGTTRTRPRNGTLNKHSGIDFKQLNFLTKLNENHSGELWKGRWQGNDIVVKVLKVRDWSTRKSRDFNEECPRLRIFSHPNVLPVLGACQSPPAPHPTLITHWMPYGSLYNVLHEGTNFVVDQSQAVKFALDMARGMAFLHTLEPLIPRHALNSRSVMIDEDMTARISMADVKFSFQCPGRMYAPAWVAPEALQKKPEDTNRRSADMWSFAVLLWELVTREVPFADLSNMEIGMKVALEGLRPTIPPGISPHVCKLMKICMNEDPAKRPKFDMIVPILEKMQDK
Chain of UniProt Q86X29 (Q86X29 whole entry, looked up): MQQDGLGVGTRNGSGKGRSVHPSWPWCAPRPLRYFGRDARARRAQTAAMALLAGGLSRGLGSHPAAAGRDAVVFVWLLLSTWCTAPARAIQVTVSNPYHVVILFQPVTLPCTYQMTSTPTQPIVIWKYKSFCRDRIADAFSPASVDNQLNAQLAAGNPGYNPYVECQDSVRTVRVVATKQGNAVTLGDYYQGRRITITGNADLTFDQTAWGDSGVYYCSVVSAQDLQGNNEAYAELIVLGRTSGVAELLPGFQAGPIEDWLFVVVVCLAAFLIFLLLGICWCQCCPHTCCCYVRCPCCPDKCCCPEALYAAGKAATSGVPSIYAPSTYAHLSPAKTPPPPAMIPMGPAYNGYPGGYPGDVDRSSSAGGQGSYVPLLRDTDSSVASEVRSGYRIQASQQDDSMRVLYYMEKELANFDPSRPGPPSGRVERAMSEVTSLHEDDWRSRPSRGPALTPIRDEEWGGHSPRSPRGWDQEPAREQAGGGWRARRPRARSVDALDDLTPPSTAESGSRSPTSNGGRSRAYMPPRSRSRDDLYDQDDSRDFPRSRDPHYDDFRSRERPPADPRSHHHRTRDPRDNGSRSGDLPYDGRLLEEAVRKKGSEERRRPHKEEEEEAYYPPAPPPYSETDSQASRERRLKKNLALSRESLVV
Chain of UniProt Q14681 (Q14681 whole entry, looked up): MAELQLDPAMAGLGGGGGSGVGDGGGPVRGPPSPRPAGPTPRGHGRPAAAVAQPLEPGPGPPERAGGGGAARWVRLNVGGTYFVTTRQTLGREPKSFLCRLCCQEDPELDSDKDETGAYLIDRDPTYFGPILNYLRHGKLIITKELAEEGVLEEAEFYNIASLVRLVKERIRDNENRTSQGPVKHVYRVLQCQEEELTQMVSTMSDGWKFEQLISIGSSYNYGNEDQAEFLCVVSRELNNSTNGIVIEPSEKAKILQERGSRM
Chain of UniProt Q7Z4S6 (Q7Z4S6 whole entry, looked up): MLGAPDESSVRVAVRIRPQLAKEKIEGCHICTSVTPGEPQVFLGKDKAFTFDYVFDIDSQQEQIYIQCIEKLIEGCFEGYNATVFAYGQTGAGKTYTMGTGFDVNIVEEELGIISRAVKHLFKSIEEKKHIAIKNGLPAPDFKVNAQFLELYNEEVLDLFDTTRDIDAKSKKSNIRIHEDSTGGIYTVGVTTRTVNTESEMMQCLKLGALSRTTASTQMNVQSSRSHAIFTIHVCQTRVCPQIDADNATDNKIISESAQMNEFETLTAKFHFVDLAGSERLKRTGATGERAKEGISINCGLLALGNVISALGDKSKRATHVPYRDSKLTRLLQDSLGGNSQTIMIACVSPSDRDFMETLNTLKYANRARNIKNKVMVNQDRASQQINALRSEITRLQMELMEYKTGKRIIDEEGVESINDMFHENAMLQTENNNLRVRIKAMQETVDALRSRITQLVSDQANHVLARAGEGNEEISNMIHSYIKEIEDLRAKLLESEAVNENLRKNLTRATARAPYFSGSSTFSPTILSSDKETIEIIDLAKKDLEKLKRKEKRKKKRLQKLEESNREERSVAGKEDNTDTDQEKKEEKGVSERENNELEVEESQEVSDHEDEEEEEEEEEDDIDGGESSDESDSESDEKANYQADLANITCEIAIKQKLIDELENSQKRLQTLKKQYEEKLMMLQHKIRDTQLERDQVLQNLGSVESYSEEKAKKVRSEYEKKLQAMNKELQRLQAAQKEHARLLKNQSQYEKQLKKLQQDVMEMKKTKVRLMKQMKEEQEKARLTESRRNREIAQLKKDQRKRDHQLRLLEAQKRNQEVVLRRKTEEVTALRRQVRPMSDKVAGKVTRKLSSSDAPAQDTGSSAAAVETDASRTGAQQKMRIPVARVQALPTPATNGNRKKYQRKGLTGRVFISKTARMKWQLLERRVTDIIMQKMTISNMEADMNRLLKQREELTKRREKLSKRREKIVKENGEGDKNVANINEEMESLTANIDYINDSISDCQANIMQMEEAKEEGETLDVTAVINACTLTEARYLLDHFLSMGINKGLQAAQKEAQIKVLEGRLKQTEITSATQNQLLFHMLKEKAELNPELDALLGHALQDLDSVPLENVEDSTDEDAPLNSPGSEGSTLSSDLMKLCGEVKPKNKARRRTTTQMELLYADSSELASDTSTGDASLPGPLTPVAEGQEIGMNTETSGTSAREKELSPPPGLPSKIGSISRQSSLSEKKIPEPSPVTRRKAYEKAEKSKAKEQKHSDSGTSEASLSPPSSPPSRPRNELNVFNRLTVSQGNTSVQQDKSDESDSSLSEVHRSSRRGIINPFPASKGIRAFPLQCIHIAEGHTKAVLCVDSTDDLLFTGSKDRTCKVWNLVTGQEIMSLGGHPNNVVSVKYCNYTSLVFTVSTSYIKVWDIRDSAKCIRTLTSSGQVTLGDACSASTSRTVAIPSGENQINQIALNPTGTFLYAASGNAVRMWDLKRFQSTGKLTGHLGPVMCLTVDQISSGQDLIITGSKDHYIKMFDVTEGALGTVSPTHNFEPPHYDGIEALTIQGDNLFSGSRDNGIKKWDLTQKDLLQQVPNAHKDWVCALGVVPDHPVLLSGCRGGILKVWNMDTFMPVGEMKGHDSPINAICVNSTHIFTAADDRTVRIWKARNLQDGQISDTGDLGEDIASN
Chain of UniProt Q9BQK8 (Q9BQK8 whole entry, looked up): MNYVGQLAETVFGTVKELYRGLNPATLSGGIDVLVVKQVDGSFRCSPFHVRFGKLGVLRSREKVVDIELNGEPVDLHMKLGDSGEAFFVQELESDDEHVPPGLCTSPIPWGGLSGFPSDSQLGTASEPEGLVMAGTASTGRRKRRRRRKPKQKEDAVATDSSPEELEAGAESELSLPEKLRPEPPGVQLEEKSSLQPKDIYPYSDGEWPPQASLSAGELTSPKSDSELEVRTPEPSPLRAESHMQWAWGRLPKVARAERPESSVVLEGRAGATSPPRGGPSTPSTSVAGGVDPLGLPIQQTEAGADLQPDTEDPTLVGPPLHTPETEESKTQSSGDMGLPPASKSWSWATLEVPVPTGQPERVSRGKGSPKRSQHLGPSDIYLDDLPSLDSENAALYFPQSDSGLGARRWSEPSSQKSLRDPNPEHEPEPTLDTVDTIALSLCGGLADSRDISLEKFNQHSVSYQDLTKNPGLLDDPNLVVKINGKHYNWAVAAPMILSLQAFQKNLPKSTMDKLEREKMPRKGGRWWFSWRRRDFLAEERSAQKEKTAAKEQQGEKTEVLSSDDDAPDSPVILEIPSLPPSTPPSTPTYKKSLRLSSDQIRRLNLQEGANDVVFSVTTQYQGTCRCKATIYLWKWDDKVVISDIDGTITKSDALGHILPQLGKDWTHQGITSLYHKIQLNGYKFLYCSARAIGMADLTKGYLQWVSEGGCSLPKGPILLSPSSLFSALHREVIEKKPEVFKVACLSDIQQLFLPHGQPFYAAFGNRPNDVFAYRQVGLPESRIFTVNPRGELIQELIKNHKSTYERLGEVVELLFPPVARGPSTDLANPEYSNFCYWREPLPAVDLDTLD
Chain of UniProt Q8WV07 (Q8WV07 whole entry, looked up): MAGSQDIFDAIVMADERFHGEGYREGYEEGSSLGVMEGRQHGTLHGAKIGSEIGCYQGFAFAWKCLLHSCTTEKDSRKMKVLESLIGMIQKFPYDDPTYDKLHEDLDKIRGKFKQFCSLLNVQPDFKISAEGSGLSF

On to LSR (UniProt Q86X29), for which the log2 fold change in test [1] was -0.135; in [2], 0.066; in test [3], 0.066; in test [4], 0.039; in [5] it was -0.054; in test [6] it was -0.027. Further, the log2 fold change is 0.006 in test [7], -0.036 in test [8], 0.03 in [9] and -0.012 in [10].
Regarding KCTD2 (UniProt Q14681), the log2 fold change is -0.524 in test [1]; -0.195 in [2]; 0.032 in test [3]; -0.119 in test [4]; -0.35 in test [5]; -0.543 in test [6]. The log2 fold change was -0.274 in [7], 0.119 in test [8], -0.121 in test [9] and -0.204 in test [10].
KIF21A isoform 4 (UniProt Q7Z4S6): the log2 fold change is -0.068 in test [1]; 0.055 in test [2]; -0.049 in [3]; -0.093 in test [4]; 0.01 in test [5]; 0.012 in test [6]. For the same target, the log2 fold change in test [7] was 0.002; in test [8] it was 0.033; in [9] it was 0.213; in [10], -0.087.
Consider MIER1 isoform 12 (UniProt Q8N108), for which the log2 fold change was -0.026 in [1]; -0.03 in test [2]; -0.074 in test [3]; -0.025 in test [4]; 0.292 (active) in [5]; 0.28 (active) in test [6]. Also, the log2 fold change in [7] is 0.273 (active); in [8] it was -0.017; in [9] it was -0.066; in test [10], -0.061.
As to KIF2C (UniProt Q99661), the log2 fold change is -0.024 in [1]; 0 in test [2]; -0.053 in test [3]; -0.068 in test [4]; 0.095 in [5]; 0.122 in test [6]. The log2 fold change in test [7] is 0.156; in [8], -0.009; in test [9], -0.005; in test [10], -0.001.
Take ILK (UniProt Q13418): the log2 fold change in test [1] was -0.236; in test [2], -0.125; in [3], -0.07; in test [4], -0.095; in test [5] it was -0.149; in test [6], 0.083. For the same target, the log2 fold change in test [7] is -0.006; in test [8], -0.003; in test [9] it was -0.036; in test [10] it was -0.048.
Take LBR (UniProt Q14739): the log2 fold change in test [1] was 0.025; in [2], -0.008; in test [3], 0.004; in test [4], -0.003; in test [5], 0.023; in test [6], 0.021. Besides, the log2 fold change in test [7] is -0.021; in test [8], -0.085; in test [9], 0.012; in test [10], 0.082.
Consider LPIN3 isoform 2 (UniProt Q9BQK8), for which the log2 fold change in test [1] was 0.014; in test [2] it was -0.027; in test [3], -0.044; in [4], 0.041; in [5] it was -0.006; in [6], 0.011. The log2 fold change in test [7] was 0.001; in test [8] it was -0.116; in test [9] it was -0.054; in [10], -0.142.
Regarding LYPLA2 (UniProt O95372), the log2 fold change in [1] is 0.02; in [2] it was 0.043; in test [3], -0.031; in test [4], 0.09; in test [5] it was 0.114; in test [6], -0.065. Besides, the log2 fold change in test [7] was 0.018; in test [8], -0.048; in [9], 0; in test [10] it was 0.036.
On to MIF (UniProt P14174), for which the log2 fold change in test [1] is -0.059; in test [2] it was 0.092; in test [3], 0.103; in test [4], 0.048; in [5], 0.099; in test [6], -0.085. Also, the log2 fold change was -0.013 in test [7], 0.036 in [8], -0.196 in [9] and 0.063 in [10].
With MAP3K20 (UniProt Q9NYL2), the log2 fold change was -0.008 in test [1]; 0.035 in test [2]; -0.012 in test [3]; -0.03 in [4]; 0.019 in test [5]; 0 in test [6]. Besides, the log2 fold change in test [7] was 0.002; in test [8], 0.031; in test [9], 0.026; in test [10] it was -0.09.
Consider LMBRD2 (UniProt Q68DH5), for which the log2 fold change was 0.028 in test [1]; 0.044 in [2]; 0.099 in test [3]; -0.025 in test [4]; -0.011 in test [5]; -0.015 in test [6]. Also, the log2 fold change in test [7] was 0.057; in [8], -0.049; in [9] it was -0.09; in test [10], -0.005.
Turning to KEL (UniProt P23276), the log2 fold change in test [1] was -0.004; in test [2], 0.088; in test [3], -0.215; in test [4], 0.017; in test [5], -0.022; in test [6], 0.03. The log2 fold change is 0.019 in [7], 0.108 in test [8], 0.115 in test [9] and -0.001 in test [10].
Turning to LTO1 (UniProt Q8WV07), the log2 fold change in test [1] was -0.077; in test [2], 0.009; in test [3], -0.011; in test [4], 0.094; in test [5], -0.097; in test [6], 0.005. The log2 fold change in test [7] was 0.044; in test [8] it was 0.158; in [9], -0.015; in [10], -0.126.
In the case of LGALS8 isoform 2 (UniProt O00214), the log2 fold change was -0.053 in test [1]; -0.096 in [2]; 0.179 in test [3]; 0.055 in test [4]; 0.091 in test [5]; 0.078 in test [6]. The log2 fold change is 0.051 in test [7], 0.147 in test [8], 0.121 in test [9] and -0.129 in test [10].
